These results are taken from PubChem BioAssay (EPA / NIEHS).

Several values for one entry are separate records, joined by “and”; a condition that tells them apart may be missing. Identical values can stand only once. Activity calls are given as the source filed them. Rule for the calls: active = hit-call score of the fitted dose curve at least 0.9, where 1 is the maximum; inactive = score below 0.9.

The nature of this assay: BSK_BE3C_SRB: Viability Assessment in the BioMAP Diversity Plus: BE3C Assay (AID 2283028).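 For AC50: fitted both ways so AC50 may mark signal gain or loss versus DMSO.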 Conditions: primary human bronchial epithelial cells. On the procedure:
BSK_BE3C is a cell-based, multiplexed-readout assay that uses bronchial epithelial cell, a human lung primary cell, with measurements taken at 24 hours after chemical dosing in a 96-well plate.BSK_BE3C_SRB is an assay component measured in the BSK_BE3C assay. It measures 0.1% sulforhodamine related to cell death using Sulforhodamine staining technology.Data from the assay component BSK_BE3C_SRB was analyzed into 1 assay endpoint. This assay endpoint, BSK_BE3C_SRB, was analyzed with bidirectional fitting relative to DMSO as the negative control and baseline of activity. Using a type of viability reporter, gain or loss-of-signal activity can be used to understand changes in the signaling. Furthermore, this assay endpoint can be referred to as a primary readout, because this assay has produced multiple assay endpoints where this one serves a signaling function. To generalize the intended target to other relatable targets, this assay endpoint is annotated to the cell morphology intended target family, where the subfamily is cell conformation.
The levels of cell surface (or secreted, indicated by the prefix "s") biomarker endpoints were measured by ELISA. Overt cytotoxicity to cells in confluent adherent cultures (all systems other than the BT system) was assessed by measuring total protein levels using sulforhodamine B (SRB) staining in parallel cultures at the time of biomarker measurements, indicated as SRB endpoints. For proliferation assays for adherent cell types, individual cell types are cultured at sub-confluence and relative cell numbers quantified by SRB staining at time points optimized for each system (48 h: 3C and CASM3C systems; 72 h: BT and HDF3CGF systems; 96 h: SAg system). SRB was performed by staining cells with 0.1% SRB after fixation with 10% TCA and reading wells at 560 nm.Viability and proliferation of PBMC (T cells) was quantified by Alamar Blue reduction for the SAg and BT systems. For PBMC viability (referred to as PBMC Cytotoxicity within the assay endpoint names), cells were plated (75,000/well in a 96-well plate) and then chemical samples added for 1 h before addition of activators, SEB and TSST-1 (20 ng/mL final concentration each). Cells were incubated for 90 h. Then, Alamar Blue (20 uL/well) (Invitrogen, Cat DAL1100) was added for 6 h, and the plates were read with a fluorescence microplate reader at 546/580 nm (excitation/emission). For PBMC proliferation, cells were plated and activated as above but incubated for only 16 h prior to addition of Alamar Blue. Plates were read after 6 h.
For `CCOc1cc(Oc2ccc(C(F)(F)F)cc2Cl)ccc1[N+](=O)[O-]`, the AC50 was 6.77 µM (active).

As for `N#Cc1nn(-c2c(Cl)cc(C(F)(F)F)cc2Cl)c(N)c1S(=O)C(F)(F)F` (stereo not given), the AC50 is 18 µM (active). On to `CC(Oc1ccc(Cl)cc1Cl)C(=O)O` (stereo not given), for which the result was inactive. As for `COC(=O)c1ccccc1C(=O)OC`, the result was inactive.

Regarding `CS/C(C)=N/OC(=O)N(C)SN(C)C(=O)O/N=C(\C)SC`, the AC50 is 28.6 µM (active). On to `CCON=C(CC)C1=C(O)CC(c2c(C)cc(C)cc2C)CC1=O` (stereo not given), for which the result was inactive. Regarding `CN(C)C(=S)SSC(=S)N(C)C`, the AC50 was 8.39 µM (active). For `COc1cnc(OC)n2nc(NS(=O)(=O)c3c(OCC(F)F)cccc3C(F)(F)F)nc12`, the outcome was inactive. For the compound `CCOC(=O)CC(SP(=S)(OC)OC)C(=O)OCC` (stereo not given), the outcome was inactive. For the compound `COP(=S)(OC)Oc1nc(Cl)c(Cl)cc1Cl`, the outcome was inactive. As for `Fc1ccc(Oc2ccnc3cc(Cl)cc(Cl)c23)cc1`, the AC50 was 32.8 µM (active). The same measure, in the same setting: then `CCCN(CCC)c1c([N+](=O)[O-])cc(S(N)(=O)=O)cc1[N+](=O)[O-]`, with 34.3 µM (active) [middle of 4 runs]. The same measure, in the same setting: then `N#CC(CCc1ccc(Cl)cc1)(Cn1cncn1)c1ccccc1` (stereo not given), with 13.5 µM (active); and `CCCCNC(=O)OCC#CI`, with 21.5 µM (active) and 26.9 µM (active). The same measure, in the same setting: then `CCCCC(CC)COC(=O)c1ccccc1C(=O)OCC(CC)CCCC` (stereo not given), with 11 µM (active); and `COC(=O)N(OC)c1ccccc1COc1ccn(-c2ccc(Cl)cc2)n1`, with 28.1 µM (active). Turning to `C=CC1(C)OC(=O)N(c2cc(Cl)cc(Cl)c2)C1=O` (stereo not given), the result was inactive. The same measure, in the same setting: then `COP(N)(=O)SC` (stereo not given), with “inactive”; and `Cc1cc(Cl)ccc1OCC(=O)O`, with “inactive”; and `CCOP(=S)(OCC)SCn1c(=O)oc2cc(Cl)ccc21`, with “inactive”. Turning to `COc1nc(C)nc(NC(=O)NS(=O)(=O)c2ccccc2CCC(F)(F)F)n1`, the result was inactive. Same read-out and setting: the result for `CNC(=O)ON=CC(C)(C)SC` reads “inactive”.

`CCCCOC(=O)c1ccccc1C(=O)OCCCC`: the outcome was inactive. As for `CC(C)(C)c1ccc(CSc2cnn(C(C)(C)C)c(=O)c2Cl)cc1`, the AC50 was 7.9 µM (active).

On to `COc1nc(NC(C)C)nc(NC(C)C)n1`, for which the outcome was inactive. On to `CON(C)C(=O)Nc1ccc(Cl)c(Cl)c1`, for which the result was inactive. On to `CNC(=S)S`, for which the outcome was inactive.

As for `CCCCNC(=O)n1c(NC(=O)OC)nc2ccccc21`, the outcome was inactive. Regarding `Cc1ccc(-c2c(Cl)nc(C#N)n2S(=O)(=O)N(C)C)cc1`, the AC50 was 27.4 µM (active). Regarding `CCc1nn(C)c(C(=O)NCc2ccc(C(C)(C)C)cc2)c1Cl`, the AC50 was 30.2 µM (active). With `CCNc1nc(Cl)nc(NC(C)C)n1`, the result was inactive. The same measure, in the same setting: the result for `O=C(Nc1ccccc1)Nc1ccnc(Cl)c1` reads “inactive”; that for `CCCC1COC(Cn2cncn2)(c2ccc(Cl)cc2Cl)O1` (stereo not given), “inactive”. As to `COC(=O)C=C(C)OP(=O)(OC)OC`, the result was inactive. On to `C=CCC1=C(C)C(OC(=O)C2C(C=C(C)C)C2(C)C)CC1=O` (stereo not given), for which the outcome was inactive. Take `CC1COC(Cn2cncn2)(c2ccc(Oc3ccc(Cl)cc3)cc2Cl)O1` (stereo not given): the AC50 was 31 µM (active).

For the compound `COC(=O)C(C)Oc1ccc(Oc2ccc(Cl)cc2Cl)cc1` (stereo not given), the result was inactive. With `OC(c1ccc(Cl)cc1)(c1cncnc1)c1ccccc1Cl` (stereo not given), the outcome was inactive. As to `Oc1ccccc1-c1ccccc1`, the outcome was inactive. As to `C#CCOS(=O)OC1CCCCC1Oc1ccc(C(C)(C)C)cc1` (stereo not given), the half-maximal activity concentration (AC50) was 22.7 µM (active).

As usually defined, the AC50 is the concentration at which the activity in the assay is half-maximal.
